This is a sample that favours compounds with a hit; in the whole collection about 12% have one here.
HP1b chromo inh – HP1-beta chromodomain-methylated histone interaction inhibition; P83916; AlphaScreen HP1-beta / biotin-H3K9me3 peptide binding; Potency, µM (highest dose often 114 µM), inactives show top-dose activity change, negative = inhibition, actives largely listed as inhibitors; 0.56% of 390,000 active; AID 540317; further: nearly all actives have a fitted effect of over 70% in size
Target sequence (P83916 whole entry, looked up): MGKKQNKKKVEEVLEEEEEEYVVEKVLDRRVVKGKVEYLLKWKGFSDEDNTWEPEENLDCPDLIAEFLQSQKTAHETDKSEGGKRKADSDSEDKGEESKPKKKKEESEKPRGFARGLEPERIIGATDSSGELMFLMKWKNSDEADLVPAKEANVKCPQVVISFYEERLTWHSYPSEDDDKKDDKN
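Compound inhibition of the preformed complex between 50 nM HP1-beta and 50 nM biotinylated H3K9me3 peptide was read by AlphaScreen. Buffer was PBS pH 7.4 with 0.01% Tween-20. Incubations ran 30 min at room temperature, with 10 ug/mL donor/acceptor beads.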
BAZ2B inh – blocks human BAZ2B; Q9UIF8; Potency, µM (series often up to 114 µM), for inactives: at the highest dose activity change, negative = inhibition, usual class: inhibitors; AlphaScreen BAZ2B-H3K14Ac peptide displacement; 4.4% of 360,000 active; further: on the % scale 0 is the no-effect control and ±100 the full control effect; nearly all actives have a fitted effect of over 60% in size
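AlphaScreen luminescence quantifies BAZ2B engagement of H3K14Ac peptide; the protein and biotinylated peptide are both at 50 nM final, buffer PBS pH 7.4 with 0.01% Tween-20, all steps at room temperature.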
Sfp PPTase inh – blocks B. subtilis Sfp PPTase activity | Biochemical Sfp PPTase activity, qHTS | Potency, µM, without a hit: largest response in the series, negative = inhibition, usual class: inhibitors | 3.5% of 310,000 active | AID 1490;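 further: the enzyme is Sfp with the accession as filed and its product quenches rhodamine fluorescence; 0% = enzyme reaction without inhibitor and -100% = no enzyme wells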
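Sfp 15 nM + cpd, 15 min RT; start w/ rhodamine-CoA 5 uM, BHQ-2-YbbR 12.5 uM (final); 50 mM Hepes pH 7.6, 10 mM MgCl2, 0.01% NP-40, 0.01% BSA; read 525/598 nm at 0 and 30 min.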
JMJD2A Tudor inh – inhibitors of human JMJD2A Tudor domain | O75164 | AID 504339 | AlphaScreen JMJD2A-Tudor / H3K4me3 peptide binding | 4.4% of 390,000 active | Potency, µM (top dose mostly 114 µM), for the others: at the highest dose activity change, negative = inhibition, hits mostly inhibitors; further: on the % scale 0 is the no-effect control and ±100 the full control effect; nearly all actives have a fitted effect of over 50% in size
G9a block – G9a (human) methyltransferase inhibition. Q96KQ7. G9a H3K9 monomethylation, AlphaScreen, 2 h. Potency, µM (titrated, usually from 102 µM), inactives show top-dose activity, negative = inhibition, actives largely listed as inhibitors. 8.8% of 350,000 active; further: on the % scale 0 is the no-effect control and ±100 the full control effect; nearly all actives have a fitted effect of over 75% in size
Target sequence (Q96KQ7 913-1193 limits assumed): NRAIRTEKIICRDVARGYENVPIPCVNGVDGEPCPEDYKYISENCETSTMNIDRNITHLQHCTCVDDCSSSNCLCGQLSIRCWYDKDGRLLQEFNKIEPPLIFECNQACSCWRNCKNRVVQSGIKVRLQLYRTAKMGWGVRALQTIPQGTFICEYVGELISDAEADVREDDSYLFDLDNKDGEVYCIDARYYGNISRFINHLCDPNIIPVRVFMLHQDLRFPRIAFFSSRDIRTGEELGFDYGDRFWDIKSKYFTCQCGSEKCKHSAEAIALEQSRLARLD
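AlphaScreen read-out: biotin-H3K9 peptide (500 nM) methylation by 20 nM enzyme with 20 uM SAM, 2 h at room temperature after 15 min compound preincubation; anti-monomethyl H3K9 antibody plus donor/acceptor beads, 10 min dark.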
PLK1 PBD inh – PLK1 (human) polo-box domain binding inhibition. Plk1 PBD binding of FITC phosphopeptide, fluorescence polarization. Potency, µM, without a hit: max response, negative = inhibition, usual class: inhibitors. 2.8% of 360,000 active. AID 720504; further: series mostly up to about 57 µM; on the % scale 0 is the no-effect control and ±100 the full control effect; nearly all actives have a fitted effect of over 65% in size
* = called active by the depositor; u = inconclusive; x = no result given; ! = not confirmed by another sample; [ ] = remark or other dose. The call rests on the fitted dose curve; in most records, active means well fitted curve in the direction sought with a large enough effect; inconclusive means small, poorly fitted or top-dose-only effect, or another doubt; inactive means no such curve, though single readings can be large; an effect the other way counts as inactive or inconclusive. Potency means the concentration at half of the fitted maximal effect.

SMILES | HP1b chromo inh | BAZ2B inh | Sfp PPTase inh | JMJD2A Tudor inh | G9a block | PLK1 PBD inh
CC(=O)c1ccccc1OCCOCCOc1ccccc1C(C)=O | 12% | 3% | 0% | -4% | -44%[59 µM] | -9%
CCOc1ccc(NC(=O)CN2CCc3cc4c(cc3C2)OCCCO4)cc1OCC | -6% | -1% | 14% | u | 10% | 30µM*
CCOC(=O)c1sc(=S)n(-c2cc(F)ccc2F)c1N | -35% | -9% | 56µM* | u | 26%[0.501 µM] | u
C[C@@]12C(=O)Nc3ccc(F)cc3C(=O)N1[C@H]1c3ccccc3OC[C@@H]1[C@@H]2c1ccccc1 | -8% | x | x | u | x | 24µM*
COc1ccc(CN2CCN(C(=O)c3cccnc3)CC2)cc1Br | u | 35µM* | 79µM* | 3.2µM* | 18µM* | -3%
S=c1[nH]nc(-c2ccc3ccccc3n2)n1-c1ccc(Cl)cc1 | 13% | 4% | 16% | u | u | -19%
O=C(O)C(S)C(S)C(=O)O (stereo not drawn) | u | x | x | 50µM* | x | 8.4µM*
CN1CCc2c(sc3c2C(=O)NC(c2ccc(OC(=O)c4ccccc4)cc2)N3)C1 (stereo not drawn) | -5% | -17% | x | -30% | 13µM* | x
Cc1ccc(NC(=O)Cn2c(=S)[nH]c3ccccc32)cc1 | u | 0% | 45µM* | -2% | 3.5µM* | 24µM*
S=c1[nH]nc(-c2cccnc2)o1 | 37% | u | 56µM* | 20µM* | u | -4%
COCCn1c(-c2ccc(-c3ccccc3Cl)o2)nc2c1c(=O)[nH]c(=O)n2CC(C)C | 11% | 1% | 18µM* | -28% | 22µM* | -5%
COc1ccc2c(c1OC)C(=O)OC2Nc1nc(-c2cc3ccccc3oc2=O)cs1 (stereo not drawn) | 37% | 17% | -21% | 5% | u | -13%
Cc1oc(-c2ccc(Cl)cc2)cc1C(=O)/C(C#N)=C/Nc1ccccc1 | -2% | -8% | u | -18% | 28µM* | -9%
C/C(=N/NC(=O)CN(c1ccccc1)S(=O)(=O)c1ccccc1)c1ccccc1O | 41% | 13µM* | 25% | u | x | -4%
Cc1ccc2oc(C(=O)Nc3ccc(S(=O)(=O)Nc4ncccn4)cc3)c(C)c2c1 | 26% | -15% | 13% | -7% | 37% | -10%
COC(=O)c1ccc(N2CCc3ccccc32)c([N+](=O)[O-])c1 | u | 7.9µM* | -10% | 14µM* | 16µM* | -10%
CN(C)CCN(C(=O)c1ccc2ccccc2c1)c1nc2cc3c(cc2s1)OCO3 | x | x | x | x | x | -19%
O=C(NCc1ccc2c(c1)OCO2)c1ccc2c(c1)S(=O)(=O)c1ccccc1C2=O | 4% | x | x | -32% | x | -9%
Cc1ccc(S(=O)(=O)CCC(=O)Nc2ccc(Br)cc2C)cc1 | -14% | 7%[57.1 µM] | x | -13% | u | x
Cc1ccc(NC(=O)C2CC(=O)N(c3ccccc3Cl)C2)cc1S(=O)(=O)N1CCOCC1 (stereo not drawn) | 28% | x | x | -4% | x | 1%
CCNC(=S)Nc1ccc2cn[nH]c2c1 | 40% | 2% | 9% | -15% | 15%[59 µM] | 24µM*
COc1ccc(Cn2ccc3nc(C)c(C(=O)NCc4cccc(OC)c4)cc3c2=O)cc1 | -6% | -7% | x | -16% | 13%[59 µM] | x
CCCCCCCCCCCCCCCCCC(=O)OC(CC(=O)O)C[N+](C)(C)C (stereo not drawn) | x | x | x | x | 17µM*! | x
O=[N+]([O-])c1cc(Cl)ccc1Nc1nc(Nc2ccc(Cl)cc2[N+](=O)[O-])nc(N2CCOCC2)n1 | -9%[57 µM] | x | x | -29%[57.1 µM] | x | x
O=S(=O)(c1ccccc1)c1nc(-c2ccco2)oc1Nc1ccccc1 | -6% | u | 3% | -1% | 7.9µM* | 6%
SMILES | HP1b chromo inh | BAZ2B inh | Sfp PPTase inh | JMJD2A Tudor inh | G9a block | PLK1 PBD inh
C=CCn1c(SCc2cccc(C#N)c2)nnc1-c1ccccc1O | 20% | 5% | 1% | u | 8%[59 µM] | 27µM*
CCNC(=O)NC(=O)CSc1ccc(S(=O)(=O)N2CCOCC2)cn1 | 47% | x | x | -1% | x | -7%
O=C(c1cccc(Cl)c1)N1CCC(N2CCC(C(=O)N3CCOCC3)CC2)CC1 | 44% | 3% | -1% | -3% | x | -3%
CCN(CC)c1ccc(NC(=O)c2sc3nc4c(cc3c2N)CN(C)CC4)cc1 | 17% | u | x | -35% | u | x
Cc1cc(N=Nc2ccccc2C(=O)O)c(C)c(C)c1O | u | 28µM* | 0% | -21%[11.4 µM] | 32µM* | -29%
O=C1CCc2cc(S(=O)(=O)Nc3ccccc3-c3ccccc3)ccc2N1 | x | x | x | -20% | x | x
O=C(/C=C1\NC2(CCCC2)Cc2ccccc21)C(=O)N/N=C/c1ccc(O)c(O)c1 | u | 40µM* | 3% | 10µM* | 11µM* | -19%
O=C(Nc1ccc2c(c1)CCC2)c1ccc(F)cc1 | 34% | 3% | 11% | -5% | -6% | -4%
COc1ccc(OC)c(N=Nc2c(O)c3ccccc3[nH]c2=O)c1 | u | x | x | u | x | -4%
CC(=O)c1ccc(N2CCN(c3ncccn3)CC2)c([N+](=O)[O-])c1 | -4% | -29% | -11% | -24% | -9% | -5%
COc1ccc(/C=C(\C#N)C(=O)NCCc2ccccc2)cc1OCc1ccccc1 | 42% | 42% | 13% | -7% | 1µM* | -9%
CC(=O)NC(c1cccs1)c1cc([N+](=O)[O-])c2cccnc2c1O (stereo not drawn) | 10% | 4µM* | 1µM* | 35µM* | 7.9µM* | -13%
COc1ccc2cc(CCNC(=O)c3ccc(S(=O)(=O)N4CCCC4)cc3)c(=O)[nH]c2c1 | 17% | -4% | 12% | -1% | 12% | 3%
CCOc1ccc(N2C(=O)CC(Sc3nccc(C)n3)C2=O)cc1 (stereo not drawn) | -9% | -2% | 4% | -18%[11.4 µM] | -6%[59 µM] | 27µM*
CN(C(=O)COC(=O)C1(C)CC1(Cl)Cl)c1c(N)n(Cc2ccccc2)c(=O)[nH]c1=O (stereo not drawn) | 43% | 16% | x | 1% | u | -1%
COc1ccccc1C(CCNCc1ccccc1)c1ccc(OC(C)C)cc1 (stereo not drawn) | 12% | -8% | -14% | -23% | -2%[2.33 µM] | -4%
Cc1ccc(NC(=O)CSc2n[nH]c(C)c2[N+](=O)[O-])cc1 | 40% | 7% | 19% | -8% | -12%[59 µM] | -6%
COc1ccc(N2CCN(C(=O)COC(=O)CCOc3ccccc3C)CC2)cc1 | -21% | u | x | u | 32µM* | -2%
CN(C)c1cccc(C(=O)N/N=C/c2ccccc2F)c1 | -6% | -33% | 5% | -19% | -35% | 0%
O=C(NNS(=O)(=O)c1ccccc1[N+](=O)[O-])c1cccnc1 | 7% | u | -20% | 4%[11.4 µM] | x | 27µM*

Bioassay records deposited in PubChem BioAssay by National Center for Advancing Translational Sciences (NCATS).
